Data published in PubChem BioAssay (NCATS).
For some assays here: Potency and affinity values are given separately. Active and inactive are the calls of the source. The rule behind the calls is not given here.

Legend:
[1] = Ebola virus entry assay, green fluorescence channel
[2] = Ebola virus entry assay, blue channel fluorescence
[3] = Ebola virus entry assay, green channel fluorescence
[4] = Ebola virus entry assay, reporter ratio channel; AC50: Channel type: primary unless noted; outcome: Channel type: primary unless noted
[5] = Ebola virus entry assay, blue channel (ratio component)

Measured: efficacy
Throughout, for efficacy: 0% is about no effect.

CCCCCCOc1ccccc1C(N)=O
inactive: [1] -13.5% | [2] | [3] | [4] | [5]

CC(=O)Nc1ncc([N+](=O)[O-])s1
inactive: [1] 20.3% | [2] | [3] | [4] | [5]

CO/N=C(/C(=O)N[C@@H]1C(=O)N2C(C(=O)[O-])=C(C[n+]3ccn4ncccc43)CS[C@H]12)c1nsc(N)n1
inactive: [1] 12.5% | [2] | [3] | [4] | [5]

O=C1CC(c2ccc(Cl)cc2)CC(=O)N1
inactive: [1] -27.6% | [2] | [3] | [4] | [5]

CC(=O)[C@H]1CC[C@H]2[C@@H]3C[C@H](C)C4=CC(=O)CC[C@]4(C)[C@H]3[C@@H](O)C[C@]12C
inactive: [1] -17.9% | [2] | [3] | [4] | [5]

Oc1ccc(OCc2ccccc2)cc1
inactive: [1] 14.9% | [2] | [3] | [4] | [5]

COC(=O)/C=C\C(=O)OC
inactive: [1] 24.5% | [2] | [3] | [4] | [5]

Cn1c(=O)c2c(ncn2CCO)n(C)c1=O
inactive: [1] -37.9% | [2] | [3] | [4] | [5]

O=C1[C@@H]2[C@H]3CC[C@H](C3)[C@@H]2C(=O)N1CCCCN1CCN(c2ncccn2)CC1
inactive: [1] -13.3% | [2] | [3] | [4] | [5]

CCCCCCCC(=O)OCC(COC(=O)CCCCCCC)OC(=O)CCCCCCC
inactive: [1] 8.07% | [2] | [3] | [4] | [5]

CC(COc1ccccc1)NN (stereo not given)
inactive: [1] -13% | [2] | [3] | [4] | [5]

CCC(Cc1c(I)cc(I)c(N)c1I)C(=O)O (stereo not given)
inactive: [1] -15.6% | [2] | [3] | [4] | [5]

Cc1ccccc1C(=O)N1CC/C(=N\OS(=O)(=O)O)c2ccc(Cl)cc21
inactive: [1] -25% | [2] | [3] | [4] | [5]

CN[C@@H]1[C@@H](O)[C@@H](O[C@@H]2[C@H](O)[C@H](O[C@H]3OC(CN)=CC[C@H]3N)[C@@H](N)C[C@H]2N)OCC1(C)O (stereo not given in full)
inactive: [1] -7.04% | [2] | [3] | [4] | [5]

CC(=O)Oc1cccc(O)c1
inactive: [1] -10.5% | [2] | [3] | [4] | [5]

C=CCn1c(=O)n([C@@H]2O[C@H](CO)[C@@H](O)[C@H]2O)c2nc(N)[nH]c(=O)c21
inactive: [1] -17.7% | [2] | [3] | [4] | [5]

CC(C)(C)CC(C)(C)c1ccc(O)c(-n2nc3ccccc3n2)c1
inactive: [1] 9.19% | [2] | [3] | [4] | [5]

CCOC(=O)c1ccc(O)c(O)c1
inactive: [1] -26.2% | [2] | [3] | [4] | [5]

CCCC(CCC)(C(=O)OCC)C(=O)OCC
inactive: [1] 21% | [2] | [3] | [4] | [5]

O=C(O)/C=C(\CC(=O)O)C(=O)O
inactive: [1] -11% | [2] | [3] | [4] | [5]

CCCCCCCCCCCCCCCC(=O)O
inactive: [1] -6.91% | [2] | [3] | [4] | [5]

CC(=O)Nc1ccc(OC(=O)c2ccccc2OC(C)=O)cc1
inactive: [1] -28.5% | [2] | [3] | [4] | [5]

O=C(c1ccco1)N1CCNCC1
inactive: [1] 12.6% | [2] | [3] | [4] | [5]

O=C(O)CCc1nc2ccccc2[nH]1
inactive: [1] -21.2% | [2] | [3] | [4] | [5]

CC(C)=CCC/C(C)=C/CC/C(C)=C/CCC(=O)OC/C=C(\C)CCC=C(C)C
inactive: [1] 10.8% | [2] | [3] | [4] | [5]

O=S(=O)(O)c1cc(I)c(O)c2ncccc12
inactive: [1] 29.1% | [2] | [3] | [4] | [5]

CC(=O)N[C@@H](CCC(=O)O)C(=O)O
inactive: [1] -13.7% | [2] | [3] | [4] | [5]

CC(=O)OCC[N+](C)(C)C
inactive: [1] -18% | [2] | [3] | [4] | [5]

O=C(Oc1ccccc1)c1ccccc1O
inactive: [1] -17.4% | [2] | [3] | [4] | [5]

CC(=O)c1ccc(S(=O)(=O)NC(=O)NC2CCCCC2)cc1
inactive: [1] -18.3% | [2] | [3] | [4] | [5]

C=CCC1(C(C)CC)C(=O)NC(=O)NC1=O (stereo not given)
inactive: [1] 14.7% | [2] | [3] | [4] | [5]

CCCOc1ccc2c(c1)CC[C@@H]1[C@@H]2CC[C@]2(C)C(OC)CC[C@@H]12 (stereo not given in full)
inactive: [1] -11.2% | [2] | [3] | [4] | [5]

CN1CCN(CC(=O)N2c3ccccc3C(=O)Nc3cccnc32)CC1
inactive: [1] -20.7% | [2] | [3] | [4] | [5]

O=S(=O)(O)c1ccc2nc(-c3ccccc3)[nH]c2c1
inactive: [1] -32.6% | [2] | [3] | [4] | [5]

C[C@]12Cc3cn[nH]c3C[C@@H]1CC[C@@H]1[C@@H]2CC[C@@]2(C)[C@H]1CC[C@]2(C)O
inactive: [1] 8.25% | [2] | [3] | [4] | [5]

O=C(Oc1ccccc1C(=O)O)c1ccccc1O
inactive: [1] 10% | [2] | [3] | [4] | [5]

O=C(O)CN1C(=O)c2cccc3cccc(c23)C1=O
inactive: [1] 11.9% | [2] | [3] | [4] | [5]

C[C@@H]1CC2=CC(=O)CC[C@@H]2[C@H]2CC[C@@]3(C)[C@@H](CC[C@]3(C)O)[C@@H]21
inactive: [1] 24.6% | [2] | [3] | [4] | [5]

NNC(=O)c1ccncc1
inactive: [1] 13.1% | [2] | [3] | [4] | [5]

COc1cc(NS(=O)(=O)c2ccc(N)cc2)nc(C)n1
inactive: [1] -19.1% | [2] | [3] | [4] | [5]

CS(=O)(=O)c1ccc([C@@H](O)[C@@H](CO)NC(=O)C(Cl)Cl)cc1
inactive: [1] -14.2% | [2] | [3] | [4] | [5]

Cc1c[nH]c2ccccc12
inactive: [1] -29.9% | [2] | [3] | [4] | [5]

Cc1cc2c(cc1CC(=O)c1sccc1S(=O)(=O)Nc1onc(C)c1Cl)OCO2
inactive: [1] -22.3% | [2] | [3] | [4] | [5]

Cc1oc(=O)oc1COC(=O)[C@@H]1N2C(=O)[C@@H](NC(=O)[C@H](N)c3ccccc3)[C@H]2SC1(C)C
inactive: [1] -26.8% | [2] | [3] | [4] | [5]

CC(N=C(NC#N)Nc1ccncc1)C(C)(C)C (stereo not given)
inactive: [1] -23.2% | [2] | [3] | [4] | [5]

C[N+]1(C)[C@@H]2CC(OC(=O)[C@H](CO)c3ccccc3)C[C@H]1[C@@H]1O[C@@H]12 (stereo not given in full)
inactive: [1] 12.9% | [2] | [3] | [4] | [5]

C[C@]12C=CC(=O)C=C1[C@@H](F)C[C@@H]1[C@@H]2[C@@H](O)C[C@@]2(C)[C@H]1CC[C@]2(O)C(=O)CO
inactive: [1] 13.6% | [2] | [3] | [4] | [5]

Clc1cccc(C(c2ccc3nc[nH]c3c2)n2ccnc2)c1 (stereo not given)
inactive: [1] -19.4% | [2] | [3] | [4] | [5]

CCCCCCCCCCOc1cc2c(=O)c(C(=O)OCC)c[nH]c2cc1OCC
inactive: [1] 11% | [2] | [3] | [4] | [5]

NS(=O)(=O)c1cc(C(=O)NN2C[C@H]3[C@H]4CCC(C4)[C@H]3C2)ccc1Cl
inactive: [1] -15.5% | [2] | [3] | [4] | [5]

Nc1cc(=O)[nH]c(N)n1
inactive: [1] -17.6% | [2] | [3] | [4] | [5]

COC(=O)C1=C(C)NC(C)=C(C(=O)OCC(C)=O)C1c1ccccc1[N+](=O)[O-] (stereo not given)
inactive: [1] -11.1% | [2] | [3] | [4] | [5]

CCCCCCCC/C=C/C(=O)O
inactive: [1] 20.4% | [2] | [3] | [4] | [5]

COc1ccnc(CS(=O)c2nc3ccc(OC(F)F)cc3[nH]2)c1OC (stereo not given)
inactive: [1] -31.1% | [2] | [3] | [4] | [5]

Clc1cccc(Cl)c1NC1=NCCN1
inactive: [1] -12.5% | [2] | [3] | [4] | [5]

CC(=O)OCC(=O)[C@@]1(O)[C@H](C)C[C@H]2[C@@H]3CCC4=CC(=O)C=C[C@]4(C)[C@@]3(F)[C@@H](O)C[C@@]21C
inactive: [1] 26.4% | [2] | [3] | [4] | [5]

O=C(O)c1ccccc1OP(=O)(O)O
inactive: [1] 11.4% | [2] | [3] | [4] | [5]

CC(C(=O)O)c1ccc2c(c1)[nH]c1ccc(Cl)cc12 (stereo not given)
inactive: [1] -20.7% | [2] | [3] | [4] | [5]

NCCCNCCSP(=O)(O)O
inactive: [1] 18% | [2] | [3] | [4] | [5]

CCOC(N)=O
inactive: [1] -34.6% | [2] | [3] | [4] | [5]

O=C1c2ccccc2CCc2ccccc21
inactive: [1] 12.1% | [2] | [3] | [4] | [5]
